# About 83,000 compounds went through this panel and 20% of them were active in at least one assay; those are over-represented in the sample as a whole.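 The test compound was applied at a single concentration to cells in 96-well plates for 48 hours, and percent growth was recorded.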 Calls of active or inactive are those of the source. How the source made its calls: active means growth percent below 10; inactive means the rest.
# Tested on: SF-268 CNS
# Assay: NCI-60 one-dose screen, 48 h (100 = growth as untreated, 0 = no growth, -100 = all killed)
# Settings: 10 µM unless noted
row,Compound,growth
1,CC[C@H](C)[C@H](N)C(=O)O,105% (inactive)
2,COc1ccc2c(c1)sc1nc(-c3ccccc3)c(-c3cccc4ccccc34)n12,50.8% (inactive)
3,Cc1ccc(C)c(NC(=O)c2sc3c(=O)[nH]cnc3c2C)c1,101% (inactive)
4,Cc1ccncc1NC=O,104% (inactive)
5,COc1ccc(/C(C)=N/NC(=O)CSc2nc3ccccc3c(=O)n2CCc2ccc(S(N)(=O)=O)cc2)cc1,28.3% (inactive)
6,COC(=O)OC1C(O[C@H]2C[C@H]3[C@@H]4CC=C5C[C@@H](O)CC[C@]5(C)[C@H]4CC[C@]3(C)[C@H]2[C@H](C)C(=O)CCC(C)C)OCC(O)C1OC1OCC(O)C(O)C1OC(=O)c1ccc(OC)cc1 (stereo partly drawn),-6.22% (active)
7,O=C1CCCN1C1CCN2CCCc3cccc1c32 (stereo not drawn),112% (inactive)
8,CC1OC(n2c3ccccc3c3c4c(c5c6ccccc6[nH]c5c32)C(=O)N(CCN[C@H]2CCC[C@@H]2N)C4=O)CC(O)C1O (stereo partly drawn),33.5% (inactive)
9,COc1ccc2[nH]cc(C3(c4c[nH]c5ccc(OC)cc45)C(=O)Nc4ccc(F)cc43)c2c1,53.9% (inactive)
10,c1cc2c(cc1-c1cnc3nonc3n1)OCO2,82.9% (inactive)
11,Nc1c(C(=O)Nc2cccc(Cl)c2)sc2nc3c(cc12)C(=O)CCC3,63.1% (inactive)
12,O=C(Nc1ccc(Br)cc1)c1ccc(Cl)c(Cl)c1,73.6% (inactive)
13,O=C(CSc1nc2c(n1Nc1ccccc1)-c1ccccc1SC2)Nc1nccs1,96.2% (inactive)
14,COc1ccc(-c2nc3c(c(-c4ccc(Cl)cc4)nn3-c3ccccc3)c(-c3ccc(O)cc3)c2C#N)cc1,46.1% (inactive)
15,c1csc(-c2cnc3nonc3n2)c1,88.7% (inactive)
16,CC1(C)CC(=O)c2cc3c(N)c(C(=O)Nc4ccc(Cl)cc4)sc3nc2C1,125% (inactive)
17,CN1C(=O)C(C(=O)/C=C/c2ccccc2C(=O)O)C(=O)N(C)C1=O,100% (inactive)
18,CC(NC(=O)c1ccccc1)C(=O)Nc1ccccc1 (stereo not drawn),108% (inactive)
19,CN1CCC2(CC1)N=C(SCC(=O)Nc1cnc3ccccc3c1)C(c1ccc(Br)cc1)=N2,35.9% (inactive)
20,CSc1nc(N)c2[nH]c(-c3cc4ccccc4[nH]c3=O)nc2n1,78.2% (inactive)

row,Compound,growth
1,C=CC(=O)N1CN(C(=O)C=C)CN(C(=O)C=C)C1,85.3% (inactive)
2,CC(C)(C)[Si](C)(C)OC1[C@@H](O[Si](C)(C)C(C)(C)C)[C@@H](CNC(=O)NC(=O)NC(=O)CCl)O[C@H]1n1cnc2c(NC(=O)Nc3ccccc3)ncnc21 (stereo partly drawn),47.1% (inactive)
3,CCCCCCCC/C=C/CCCCCCCC1=NC(C)(C)CN1c1ccccc1,91.9% (inactive)
4,CCCCCCCCN(CCCCCCCC)C(=O)CCl,99% (inactive)
5,COc1cc(OC)c(Cl)cc1N,104% (inactive)
6,CNC(=O)c1c(NC(=O)c2ccc(C(C)C)cc2)sc2c1CCC(=O)C2,15.3% (inactive)
7,COc1nccc2c(Sc3ccccc3)nc(N)nc12,105% (inactive)
8,Nc1c(C(=O)Nc2ccccc2)sc2nc3c(cc12)C(=O)CCC3,53.4% (inactive)
9,CCC(=O)NC1=C(Cl)C(=O)C(NC(=O)CC)=C(Cl)C1=O,118% (inactive)
10,CCCCCCCCCCCCC1CCC(=O)O1 (stereo not drawn),97.1% (inactive)
11,CCN1C(=O)N(CC)C2C1NC(=O)N2/N=C/C=C/c1ccccc1 (stereo not drawn),59.7% (inactive)
12,CN(C)CCCN1c2ccccc2CCc2ccccc21,95.1% (inactive)
13,CC(CN1CCN(CC(C)Nc2ccnc3cc(Cl)ccc23)CC1)Nc1ccnc2cc(Cl)ccc12 (stereo not drawn),16.7% (inactive)
14,S=C(S)Oc1cccc2cccnc12,109% (inactive)
15,CCn1c(Cc2ccccc2Nc2c(Cl)cccc2Cl)nnc1SCC(=O)Nc1cccc(OC)c1,82.1% (inactive)
16,CCc1onc(-c2ccc(OC)cc2)c1-c1ccccc1OCCN(CC)CC,85.8% (inactive)
17,COc1ccc(-c2cc(-c3ccc(OC)cc3)c3sc(=O)[nH]c3n2)cc1,92.6% (inactive)
18,COc1ccc2nc3ccccc3c(NCc3ccc(C)cc3)c2c1,48.4% (inactive)
19,CS(=O)(=O)c1ccc(C(=O)Nc2ccc(Cl)c(-c3ccccn3)c2)c(Cl)c1,31.8% (inactive)

# Tested on: SF-295 CNS
# Assay: as above
# Settings: 10 µM unless noted
row,Compound,growth
1,CC[C@H](C)[C@H](N)C(=O)O,104% (inactive)
2,COc1ccc2c(c1)sc1nc(-c3ccccc3)c(-c3cccc4ccccc34)n12,-38.7% (active)
3,Cc1ccc(C)c(NC(=O)c2sc3c(=O)[nH]cnc3c2C)c1,73.3% (inactive)
4,Cc1ccncc1NC=O,104% (inactive)
5,COc1ccc(/C(C)=N/NC(=O)CSc2nc3ccccc3c(=O)n2CCc2ccc(S(N)(=O)=O)cc2)cc1,28.5% (inactive)
6,COC(=O)OC1C(O[C@H]2C[C@H]3[C@@H]4CC=C5C[C@@H](O)CC[C@]5(C)[C@H]4CC[C@]3(C)[C@H]2[C@H](C)C(=O)CCC(C)C)OCC(O)C1OC1OCC(O)C(O)C1OC(=O)c1ccc(OC)cc1 (stereo partly drawn),-66.4% (active)
7,O=C1CCCN1C1CCN2CCCc3cccc1c32 (stereo not drawn),110% (inactive)
8,CC1OC(n2c3ccccc3c3c4c(c5c6ccccc6[nH]c5c32)C(=O)N(CCN[C@H]2CCC[C@@H]2N)C4=O)CC(O)C1O (stereo partly drawn),25.6% (inactive)
9,COc1ccc2[nH]cc(C3(c4c[nH]c5ccc(OC)cc45)C(=O)Nc4ccc(F)cc43)c2c1,56.7% (inactive)
10,c1cc2c(cc1-c1cnc3nonc3n1)OCO2,101% (inactive)
11,Nc1c(C(=O)Nc2cccc(Cl)c2)sc2nc3c(cc12)C(=O)CCC3,-20.2% (active)
12,O=C(Nc1ccc(Br)cc1)c1ccc(Cl)c(Cl)c1,6.6% (active)
13,O=C(CSc1nc2c(n1Nc1ccccc1)-c1ccccc1SC2)Nc1nccs1,122% (inactive)
14,COc1ccc(-c2nc3c(c(-c4ccc(Cl)cc4)nn3-c3ccccc3)c(-c3ccc(O)cc3)c2C#N)cc1,-6.26% (active)
15,c1csc(-c2cnc3nonc3n2)c1,101% (inactive)
16,CC1(C)CC(=O)c2cc3c(N)c(C(=O)Nc4ccc(Cl)cc4)sc3nc2C1,100% (inactive)
17,CN1C(=O)C(C(=O)/C=C/c2ccccc2C(=O)O)C(=O)N(C)C1=O,98.4% (inactive)
18,CC(NC(=O)c1ccccc1)C(=O)Nc1ccccc1 (stereo not drawn),125% (inactive)
19,CN1CCC2(CC1)N=C(SCC(=O)Nc1cnc3ccccc3c1)C(c1ccc(Br)cc1)=N2,28% (inactive)
20,CSc1nc(N)c2[nH]c(-c3cc4ccccc4[nH]c3=O)nc2n1,99.2% (inactive)

row,Compound,growth
1,C=CC(=O)N1CN(C(=O)C=C)CN(C(=O)C=C)C1,112% (inactive)
2,CC(C)(C)[Si](C)(C)OC1[C@@H](O[Si](C)(C)C(C)(C)C)[C@@H](CNC(=O)NC(=O)NC(=O)CCl)O[C@H]1n1cnc2c(NC(=O)Nc3ccccc3)ncnc21 (stereo partly drawn),-20.6% (active)
3,CCCCCCCC/C=C/CCCCCCCC1=NC(C)(C)CN1c1ccccc1,-5.3% (active)
4,CCCCCCCCN(CCCCCCCC)C(=O)CCl,106% (inactive)
5,COc1cc(OC)c(Cl)cc1N,135% (inactive)
6,CNC(=O)c1c(NC(=O)c2ccc(C(C)C)cc2)sc2c1CCC(=O)C2,-29.4% (active)
7,COc1nccc2c(Sc3ccccc3)nc(N)nc12,103% (inactive)
8,Nc1c(C(=O)Nc2ccccc2)sc2nc3c(cc12)C(=O)CCC3,-12.4% (active)
9,CCC(=O)NC1=C(Cl)C(=O)C(NC(=O)CC)=C(Cl)C1=O,137% (inactive)
10,CCCCCCCCCCCCC1CCC(=O)O1 (stereo not drawn),105% (inactive)
11,CCN1C(=O)N(CC)C2C1NC(=O)N2/N=C/C=C/c1ccccc1 (stereo not drawn),34.9% (inactive)
12,CN(C)CCCN1c2ccccc2CCc2ccccc21,106% (inactive)
13,CC(CN1CCN(CC(C)Nc2ccnc3cc(Cl)ccc23)CC1)Nc1ccnc2cc(Cl)ccc12 (stereo not drawn),-48.2% (active)
14,S=C(S)Oc1cccc2cccnc12,110% (inactive)
15,CCn1c(Cc2ccccc2Nc2c(Cl)cccc2Cl)nnc1SCC(=O)Nc1cccc(OC)c1,81.9% (inactive)
16,CCc1onc(-c2ccc(OC)cc2)c1-c1ccccc1OCCN(CC)CC,79.5% (inactive)
17,COc1ccc(-c2cc(-c3ccc(OC)cc3)c3sc(=O)[nH]c3n2)cc1,96.8% (inactive)
18,COc1ccc2nc3ccccc3c(NCc3ccc(C)cc3)c2c1,23.6% (inactive)
19,CS(=O)(=O)c1ccc(C(=O)Nc2ccc(Cl)c(-c3ccccn3)c2)c(Cl)c1,8.89% (active)

# Reference: PubChem BioAssay (NCI)
